# Measured values from PubChem BioAssay AID493243 (Broad Institute, 2011).
# The source made the active and inactive calls. No rule for the calls is given here.
# Assay: compounds quenching green fluorescent protein signal – biochemical, plate reader, dry powder, artefact control, dose response (AID 493243)
# Settings: GFP fluorescence counter-screen; series mostly up to 35 µM; activity change, negative = inhibition: at the top concentration
Structure (SMILES),"activity change, negative = inhibition",AC50
Nc1cn(-c2ccccc2)nc1-c1ccc(F)cc1,1.12% (inactive),–
Cn1nc(-c2ccccn2)nc2c(=O)n(C)c(=O)nc1-2,–,752 nM (active)
Cc1ccccc1-n1ncc2c([N+](=O)[O-])cc([N+](=O)[O-])cc21,–,9400 nM (active)
Cc1oc2c(c1C(=O)NCc1cccnc1)C(=O)c1ccccc1C2=O,–,3570 nM (active)
Cc1oc2c(c1C(=O)NCc1ccccn1)C(=O)c1ccccc1C2=O,–,1040 nM (active)
